From PubChem BioAssay (Tox21)
Values joined by “and” are separate entries in the source; they are usually repeats but may differ in a detail not shown here. Equal entries are not always repeated. Records with an inconclusive call do not appear. A call without a number means that no potency is given here. More than one record can exist for a structure, and the calls need not agree. Active and inactive are the calls of the source. Unless noted, calls come from the whole dose curve; as a rule, active = well fitted curve in the direction sought with a large enough effect in the repeat runs; inconclusive = weak or mixed curves; inactive = no such curve, though single readings can be large; an effect the other way counts as inactive or inconclusive.

Columns and labels:
[1] = target: Luciferin 4-monooxygenase (Photinus pyralis) (UniProt P08659); test: qHTS assay to identify small molecule inhibitors of firefly luciferase (AID 1224835); note: nearly all actives have a fitted effect of over 25% in size
Luciferin 4-monooxygenase (Photinus pyralis), sequence (P08659 whole entry, looked up): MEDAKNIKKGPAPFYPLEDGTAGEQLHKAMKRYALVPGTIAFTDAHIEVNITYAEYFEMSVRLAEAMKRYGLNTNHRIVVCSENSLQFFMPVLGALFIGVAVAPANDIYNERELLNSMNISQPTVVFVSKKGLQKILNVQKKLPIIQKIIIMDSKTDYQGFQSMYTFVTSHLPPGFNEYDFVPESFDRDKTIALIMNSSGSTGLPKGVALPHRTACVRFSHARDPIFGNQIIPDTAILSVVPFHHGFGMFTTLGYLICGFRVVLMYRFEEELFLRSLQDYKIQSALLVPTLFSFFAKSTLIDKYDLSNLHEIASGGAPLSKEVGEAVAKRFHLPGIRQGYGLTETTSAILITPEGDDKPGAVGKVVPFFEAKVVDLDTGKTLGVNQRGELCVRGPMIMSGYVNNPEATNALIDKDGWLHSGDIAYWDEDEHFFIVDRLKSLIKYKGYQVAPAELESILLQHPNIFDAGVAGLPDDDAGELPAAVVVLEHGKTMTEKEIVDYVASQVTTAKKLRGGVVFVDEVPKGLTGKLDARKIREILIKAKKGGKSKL
Summary of the method: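 Quantitative HTS format; KM concentrations of both substrates. Purified P. pyralis FLuc activity quantified from luminescence images.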

[2] = qHTS assay to identify small molecule agonists of the constitutive androstane receptor (CAR) signaling pathway - cell viability counter screen (AID 1224836); note: nearly all actives have a fitted effect of over 45% in size; note: potency is the fitted concentration of half-maximal effect
Summary of the method: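 Using CellTiter-Fluor, viability of HepG2 cells harbouring hCAR and CYP2B6-2.2kb was measured following 23 h incubation with a 15-concentration compound series plus PK11195 (0.75 uM final).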

[3] = qHTS assay to identify small molecule antagonists of the constitutive androstane receptor (CAR) signaling pathway - cell viability counter screen (AID 1224837); note: nearly all actives have a fitted effect of over 45% in size; note: potency is the fitted concentration of half-maximal effect
Summary of the method: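 HepG2 cells stably carrying hCAR and CYP2B6-2.2kb reporter, stimulated with 50 nM CITCO and compounds at 15 concentrations for 23 h at 37 C. Viability measured by CellTiter-Fluor fluorescence.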

[4] = target: Nuclear receptor subfamily 1 group I member 3 (Homo sapiens) (UniProt Q14994); test: qHTS assay to identify small molecule antagonists of the constitutive androstane receptor (CAR) signaling pathway (AID 1224838); note: nearly all actives have a fitted effect of over 40% in size; note: potency is the fitted concentration of half-maximal effect
Nuclear receptor subfamily 1 group I member 3 (Homo sapiens), sequence (Q14994 whole entry, looked up): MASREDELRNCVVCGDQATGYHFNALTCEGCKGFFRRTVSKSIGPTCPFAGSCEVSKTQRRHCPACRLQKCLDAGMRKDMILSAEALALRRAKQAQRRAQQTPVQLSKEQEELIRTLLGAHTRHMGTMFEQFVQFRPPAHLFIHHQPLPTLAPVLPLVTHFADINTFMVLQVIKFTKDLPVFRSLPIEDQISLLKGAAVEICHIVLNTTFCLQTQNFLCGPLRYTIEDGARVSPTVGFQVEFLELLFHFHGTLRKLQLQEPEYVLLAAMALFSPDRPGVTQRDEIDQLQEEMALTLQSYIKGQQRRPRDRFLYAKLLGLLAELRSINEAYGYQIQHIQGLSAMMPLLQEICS
Summary of the method: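 HepG2 cells stably carrying hCAR and a CYP2B6-2.2kb luciferase reporter, seeded 4 hrs before compound (15 concentrations). Stimulated with 50 nM CITCO for 24 hr at 37 C. ONE-Glo luminescence read after 30 min at room temperature.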

[5] = target: Nuclear receptor subfamily 1 group I member 3 (Homo sapiens) (UniProt Q14994); test: qHTS assay to identify small molecule agonists of the constitutive androstane receptor (CAR) signaling pathway (AID 1224839); note: nearly all actives have a fitted effect of over 15% in size; note: potency is the fitted concentration of half-maximal effect
Summary of the method: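 Double-stable HepG2 cells (hCAR, CYP2B6-2.2kb) seeded 4 h before compound addition. Exposure 24 h with 0.75 uM PK11195 final. Luciferase detected by ONE-Glo.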

[6] = qHTS assay to identify small molecule antagonists of the estrogen related receptor signaling pathway with the pleiotropic PPARgamma coactivator (PGC) from Tox21 10K library - cell viability counter screen (AID 1224840; active = well fitted cell-killing curve with a large enough effect in the repeat runs, not every such curve was filed as active; note: nearly all actives have a fitted effect of over 40% in size; note: potency is the fitted concentration of half-maximal effect)
Summary of the method: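 PGC/ERR cells (2,000/well) plated 6 h, then compound-treated for 17.5 h at 37 C. Viability measured by CellTiter-Fluor fluorescence after 30 min at 37 C, multiplexed with the pathway assay.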

[7] = target: Thyrotropin receptor (Homo sapiens) (UniProt P16473); test: qHTS assay to identify small molecule agonists of the thyroid stimulating hormone receptor (TSHR) signaling pathway (AID 1224843; calls by dose curve; note: nearly all actives have a fitted effect of over 45% in size)
Thyrotropin receptor (Homo sapiens), sequence (P16473 whole entry, looked up): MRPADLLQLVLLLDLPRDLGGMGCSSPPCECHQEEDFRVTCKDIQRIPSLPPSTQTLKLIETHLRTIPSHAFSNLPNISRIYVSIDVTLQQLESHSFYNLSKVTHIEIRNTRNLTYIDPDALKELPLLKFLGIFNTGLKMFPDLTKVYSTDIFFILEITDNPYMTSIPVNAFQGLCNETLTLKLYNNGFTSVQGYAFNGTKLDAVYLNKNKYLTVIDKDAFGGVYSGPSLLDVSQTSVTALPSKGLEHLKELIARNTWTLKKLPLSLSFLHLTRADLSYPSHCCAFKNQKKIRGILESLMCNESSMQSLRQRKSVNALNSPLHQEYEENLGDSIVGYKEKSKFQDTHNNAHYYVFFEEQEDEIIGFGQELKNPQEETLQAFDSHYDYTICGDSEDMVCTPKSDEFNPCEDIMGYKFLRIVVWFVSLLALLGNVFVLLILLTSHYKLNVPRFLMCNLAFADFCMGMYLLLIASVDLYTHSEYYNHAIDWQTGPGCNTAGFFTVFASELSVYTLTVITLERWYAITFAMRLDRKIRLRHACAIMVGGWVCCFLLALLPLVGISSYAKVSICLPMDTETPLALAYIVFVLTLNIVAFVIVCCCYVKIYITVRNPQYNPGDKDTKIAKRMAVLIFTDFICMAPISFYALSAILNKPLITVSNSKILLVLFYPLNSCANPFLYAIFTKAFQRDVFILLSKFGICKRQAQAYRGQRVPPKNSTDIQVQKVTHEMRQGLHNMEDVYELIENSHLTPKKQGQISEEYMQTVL
Summary of the method: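 Cell line HEK293 with TSHR; density 800/well. Exposure 30 min RT. Readout HTRF cAMP (cAMP-d2/anti-cAMP-cryptate), 1 h RT before reading.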

[8] = qHTS assay to identify small molecule agonists of the hypoxia (HIF-1) signaling pathway - cell viability counter screen (AID 1224844; calls by dose curve; note: nearly all actives have a fitted effect of over 50% in size; note: potency is the fitted concentration of half-maximal effect)
Summary of the method: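 HRE-bla ME-180 cells, 2,000/well in 0.5% dialyzed FBS medium, treated 17 h at 37C with compounds. Viability read in the same wells as the bla reporter, by CellTiter-Glo luminescence after 30 min at room temperature.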

[9] = qHTS assay to identify small molecule agonists of H2AX (AID 1224845; active = well fitted activation curve with a large enough effect in the signal ratio in the repeat runs, not every such curve was filed as active; the % refers to the signal ratio)
Summary of the method: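 Wild-type CHO-K1 cells plated overnight, then exposed 3 hr at 37C to compounds at 15 concentrations (0.76% DMSO). Lysed, then HTRF anti-pH2AX(S139)-cryptate/anti-H2AX-d2 detection after 24 hr at room temperature; emissions 665 and 620 nm.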

[10] = qHTS assay to identify small molecule agonists of H2AX - cell viability counter screen (AID 1224847; calls by dose curve; note: nearly all actives have a fitted effect of over 30% in size; note: potency is the fitted concentration of half-maximal effect)
Summary of the method: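 Quantitative HTS viability measurement: CHO-K1 wild-type cells in serum (10% FBS) medium, short 3 hr drug exposure at 37C with 0.76% DMSO, CellTiter-Glo luminescent detection.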

[11] = qHTS assay to identify small molecule antagonists of the estrogen related receptor (ERR) signaling pathway from Tox21 library (AID 1224848); note: potency is the fitted concentration of half-maximal effect; nearly all actives have a fitted effect of over 50% in size
Summary of the method: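 Screening used an ERR reporter line supplied by NTP, exposed for 18 h at 37 C to library compounds delivered in DMSO. Signal was luciferase luminescence developed with ONE-Glo at room temperature for 30 min.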

[12] = qHTS assay to identify small molecule agonists of the estrogen related receptor (ERR) signaling pathway from Tox21 library (AID 1224849; calls by dose curve; note: nearly all actives have a fitted effect of over 15% in size); settings: ERR reporter cell line, ONE-Glo luciferase, 18 h
Summary of the method: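 ERR reporter cells (NTP line) pre-incubated 6 hours at 37 C, then exposed to compounds for 18 hours at 37 C. ONE-Glo luciferase luminescence was read after 30 minutes at room temperature.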

[13] = qHTS RealTime-Glo MT Cell Viability Assay in HepG2 cells - 24 hour (AID 1224867); note: nearly all actives have a fitted effect of over 50% in size; note: potency is the fitted concentration of half-maximal effect
Summary of the method: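 Cell number in HepG2 cultures estimated from NanoLuc luminescence generated by metabolic reduction of a prosubstrate by living cells. The homogeneous, nonlytic format allowed repeated reads at 0, 8, 16, 24, 32 and 40 h of compound exposure.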

[14] = qHTS RealTime-Glo MT Cell Viability Assay in HEK293 cells - 32 hour (AID 1224868); note: potency is the fitted concentration of half-maximal effect; nearly all actives have a fitted effect of over 50% in size
Summary of the method: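 Homogeneous bioluminescent viability format in HEK293 cells (600 cells/well). Following 5 h at 37 C/5% CO2, 23 nL compound was pintooled; the signal was measured repeatedly during 40 h incubation.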

[15] = A CellTox Green Cytotoxicity Assay to monitor cytotoxicity in HEK293 cells - 0 hour (AID 1224869); note: nearly all actives have a fitted effect of over 50% in size
Summary of the method: (§1)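 HEK293 cells, 600/well, were preincubated 5 hours and then exposed to compounds at 37 C for up to 40 hours. A cell-impermeant cyanine dye staining dead-cell DNA was read by fluorescence at 0, 8, 16, 24, 32 and 40 h time points.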

[16] = qHTS RealTime-Glo MT Cell Viability Assay in HepG2 cells - 40 hour (AID 1224870); note: nearly all actives have a fitted effect of over 50% in size; note: potency is the fitted concentration of half-maximal effect
Summary of the method: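 HepG2 cells mixed with RealTime-Glo MT reagents (NanoLuc plus cell-permeant prosubstrate) were seeded at 600 cells/well, incubated 5 h at 37 C/5% CO2, then pinned with compounds in DMSO; nonlytic luminescence tracked viability during 40 h treatment.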

[17] = A CellTox Green Cytotoxicity Assay to monitor cytotoxicity in HEK293 cells - 40 hour (AID 1224871); note: nearly all actives have a fitted effect of over 45% in size; note: potency is the fitted concentration of half-maximal effect
Summary of the method: as §1

[18] = qHTS assay to identify small molecule agonists of the hypoxia (HIF-1) signaling pathway (AID 1224846; active = well fitted activation curve with a large enough effect in the signal ratio in the repeat runs, not every such curve was filed as active; the % refers to the signal ratio)
Summary of the method: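 HRE-bla ME-180 beta-lactamase reporter cells in medium with 0.5% dialyzed FBS, pre-incubated 5 h then exposed to compounds 17 h at 37C, 5% CO2; reporter induction read with CCF4-AM FRET substrate.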

[19] = qHTS assay to identify small molecule agonists of the estrogen related receptor signaling pathway with the pleiotropic PPARgamma coactivator (PGC) from Tox21 10K library (AID 1224842); note: nearly all actives have a fitted effect of over 15% in size
Summary of the method: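 PGC/ERR reporter cells (NTP line) were seeded 2,000 per well, rested 6 h at 37 C/5% CO2, then pin-dosed with compounds in DMSO for 18 h at 37 C; luciferase read by One-Glo luminescence after 30 min at room temperature.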

In the case of `Clc1ccc(COC(Cn2ccnc2)c2ccc(Cl)cc2Cl)cc1` (configuration not stated), the Potency [1] is reported as “inactive”, the Potency [2] is reported as 45.3 µM (active) and 54.3 µM (active) and the Potency [3] is reported as 40.4 µM (active) and 43.1 µM (active) and 26.6 µM (active). For the same compound, the Potency [4] was 54.3 µM (active) and 29.8 µM (active), the Potency [5] was “inactive” and the Potency [6] was 50.8 µM (active) and 54.3 µM (active). For the same compound, the Potency [7] was “inactive”, the Potency [8] was 32.3 µM (active) and 34.5 µM (active) and inactive and the Potency [9] was “inactive”. For the same compound, the Potency [10] was 66.6 µM (active) and 56.4 µM (active), the Potency [11] was 20.2 µM (active) and 21.6 µM (active) and 18.8 µM (active) and the activity change, positive = activation ([12]; at 42.5 µM (top of the series)) was -55.4% (inactive). For the same compound, the activity change, positive = activation ([12]; at 92.4 µM (top of the series)) was -77.5% (inactive) and -81.9% (inactive), the Potency [13] was 43.5 µM (active) and the Potency [14] was 18.2 µM (active) and 24.4 µM (active) and 9.52 µM (active). For the same compound, the Potency [15] was “inactive”, the Potency [16] was 48.8 µM (active) and the Potency [17] was 45.7 µM (active) and 54.7 µM (active) and inactive.
In the case of `O=C(NC(=O)c1c(F)cccc1F)Nc1cc(Cl)c(OC(F)(F)C(F)F)c(Cl)c1`, the Potency [1] is reported as “inactive”, the Potency [2] is reported as “inactive” and the Potency [3] is reported as “inactive”. For the same compound, the Potency [4] was “inactive”, the Potency [5] was 2.17 µM (active) and the Potency [6] was “inactive”. The Potency [7] was “inactive”, the Potency [8] was “inactive” and the Potency [9] was “inactive”. The outcome [18] was “inactive”, the Potency [10] was “inactive” and the Potency [13] was “inactive”. The Potency [15] was “inactive”, the Potency [16] was “inactive” and the Potency [17] was “inactive”.
In the case of `CCOc1cc(C(C)(C)C)ccc1C1COC(c2c(F)cccc2F)=N1` (configuration not stated), the Potency [1] is reported as “inactive”, the Potency [2] is reported as “inactive” and the Potency [3] is reported as “inactive”. For the same compound, the Potency [4] was “inactive”, the Potency [5] was 18.6 µM (active) and the Potency [6] was “inactive”. For the same compound, the Potency [19] was “inactive”, the Potency [9] was “inactive” and the outcome [18] was “inactive”. The Potency [10] was 30.7 µM (active), the Potency [11] was 37.1 µM (active) and the activity change, positive = activation ([12]; at 92.4 µM (top of the series) unless noted) was -39.5% [at 42.5 µM] (inactive). For the same compound, the Potency [13] was “inactive”, the Potency [15] was “inactive” and the Potency [16] was “inactive”. For the same compound, the Potency [17] was “inactive”.
With `Cc1c(Cl)c(=O)oc2cc(OP(=O)(OCCCl)OCCCl)ccc12` the Potency [1] was “inactive”, the Potency [2] was “inactive” and the Potency [3] was “inactive”. The Potency [4] was “inactive”, the Potency [5] was “inactive” and the Potency [6] was “inactive”. The Potency [7] was “inactive”, the Potency [8] was “inactive” and the outcome [18] was “inactive”. The Potency [10] was “inactive”, the Potency [13] was “inactive” and the Potency [15] was “inactive”. For the same compound, the Potency [16] was “inactive”.
